Sampled rows, rich in hits. Any-hit rate of the full collection: about 2.4%.
D2 antagonist = HTS Assay for Allosteric Antagonists of the Human D2 Dopamine Receptor: Primary Screen for Antagonists; D(2) dopamine receptor (Homo sapiens), P14416; inhibition, % at 10 µM; AID 485344, 2010; 340,000 tested, 2% active; HEK293 TREx D2 cells, calcium flux, dopamine EC80; in the data active = inhibition above about 30%; inactive = below that, where a call was filed; also: 0% is about no effect
Target sequence (P14416 whole entry, looked up): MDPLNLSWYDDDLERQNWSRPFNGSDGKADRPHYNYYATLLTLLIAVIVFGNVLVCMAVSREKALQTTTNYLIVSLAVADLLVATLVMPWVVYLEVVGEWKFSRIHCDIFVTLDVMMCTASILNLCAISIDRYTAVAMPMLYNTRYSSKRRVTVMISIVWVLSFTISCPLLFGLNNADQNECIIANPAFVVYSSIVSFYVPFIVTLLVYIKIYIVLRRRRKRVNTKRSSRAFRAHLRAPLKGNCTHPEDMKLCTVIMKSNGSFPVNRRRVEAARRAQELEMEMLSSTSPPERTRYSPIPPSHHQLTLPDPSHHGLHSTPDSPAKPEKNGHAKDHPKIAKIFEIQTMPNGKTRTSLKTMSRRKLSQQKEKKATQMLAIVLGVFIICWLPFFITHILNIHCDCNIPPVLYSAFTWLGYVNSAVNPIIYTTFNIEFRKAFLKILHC
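HEK293 T-REx D2 cells, tet-induced, calcium dye no-wash. Cpd pintool add, 180 s kinetic, then EC80 DA, 180 s kinetic. Ca flux read.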
D2 ag-1 = Beta-Arrestin HTS for Positive Allosteric Modulators of the Human D2 Dopamine Receptor: Agonists; D(2) dopamine receptor (Homo sapiens), P14416; DiscoveRx PathHunter D2 beta-arrestin, luminescence, 90 min; 100% = 57 uM dopamine signal; activation, % (test concentration not listed); 360,000 tested, 0.084% active; in the data active = activation above about 40%
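Agonist mode: compounds alone added to overnight-plated D2 PathHunter cells for 90 min at 37 C, with 57 uM final dopamine (EC100) defining full response. Beta-arrestin recruitment detected by chemiluminescent reagent, read after 1 h at ambient temperature.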
D2 PAM-1 = HTS Assay for Positive Allosteric Modulators of the Human D2 Dopamine Receptor: Primary Screen for Potentiators; D(2) dopamine receptor (Homo sapiens), P14416; HEK293 T-REx D2, calcium flux, EC20 dopamine potentiation; potentiation, % at 10 µM; 340,000 tested, 0.34% active; AID 485347, 2010;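 active = potentiation over 3 SD above the plate norm, cut at about 30% in these data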; also: 0% is about no effect
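Using a no-wash calcium dye in inducible, force-coupled HEK293 Trex cells expressing D2, we tracked fluorescence each second for 180 s after compound, then for 180 s after EC20 dopamine to detect augmented signalling.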
D2 ag-2 = HTS Assay for Allosteric Agonists of the Human D2 Dopamine Receptor: Primary Screen for Agonists; AID 485358, 2010; activation, % at 2 µM; 340,000 tested, 0.53% active; HEK293 T-REx D2 cells, calcium flux agonist mode;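 active = activation over 3 SD above normal in the single-dose calcium agonist read, cut at about 30% in these data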; also: 0% is about no effect
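HEK293 Trex D2 cells, tetracycline-induced, o/n 30 C 5% CO2; no-wash Ca dye, RT 30–90 min; 10-cycle baseline, 23 nl cpd added, kinetic Ca read 180 s; agonist hits = positive Ca response.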
D2 PAM-2 = Beta-Arrestin HTS for Positive Allosteric Modulators of the Human D2 Dopamine Receptor: Potentiators | potentiation, % (concentration not given with the values) | 360,000 tested, 0.23% active | D(2) dopamine receptor (Homo sapiens), P14416 | DiscoveRx D2 beta-arrestin cells, luminescence, 90 min; 100% = 57 uM dopamine signal | AID 624464, 2012; in the data active = potentiation above about 50%
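PathHunter D2 cells, attached overnight at 37 deg C, received compound in DMSO plus dopamine at EC20 (50 nM final) for 90 min at 37 deg C. Beta-arrestin recruitment was read as luminescence after 1 h with detection reagent at ambient temperature.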
Starred values were filed as active, the others as inactive; x = not tested or not shown.

SMILES	D2 antagonist	D2 ag-1	D2 PAM-1	D2 ag-2	D2 PAM-2
O=[N+]([O-])c1cccc(CN2CCC(Cc3ccccc3)CC2)c1	20.8	-0.7	-10.7	0.1	-34.4
O=C1C=C(c2cc(F)ccc2F)C[C@@H](c2ccc(Cl)cc2)C1	8.7	-6.4	2.1	-0.7	-4.5
Cc1ccc(NC(=O)NCCOCCn2c(=O)oc3ccccc32)c(C)c1	x	x	7.6	-0.6	x
COc1ccc(NC(=O)Cn2c(SCc3ccc(C)cc3)nc3cccnc32)c(OC)c1	x	x	3.6	0.1	x
Cc1ccc(-c2n[nH]c3c2C(c2cccs2)N(c2ccc(Cl)cc2)C3=O)cc1 (configuration not stated)	x	x	-9.2	0.6	x
Cc1cccc(NC(=O)CCn2nc(-c3ccccc3)c3ccccc3c2=O)c1	x	x	1.5	0.4	x
COCCNC(=O)c1sc2ncccc2c1-n1c(C)ccc1C	x	x	10.8	0.0	x
O=C(COc1ccc(Br)cc1Cl)NC1CCN(Cc2ccccc2)CC1	67.0*	-3.3	-20.5	0.7	-23.3
Cc1ccc2nc(NC(=O)CSc3nccn3Cc3ccccc3)sc2c1	x	x	-5.8	x	x
O=C(Nc1cccc([N+](=O)[O-])c1)C1CC(=O)N(C2CCCCC2)C1 (configuration not stated)	30.6*	-2.6	-18.1	-0.5	-24.3
CC1CC1c1ccc(/C=C(\C#N)C(=O)Nc2ccc(Cl)cc2)o1 (configuration not stated)	75.7*	-2.5	-25.1	-0.4	-35.4
O=C(NCCN1CCN(c2ccccc2F)CC1)C1CCCN(S(=O)(=O)c2cnc[nH]2)C1 (configuration not stated)	20.3	14.9	12.5	-0.8	66.6*
Cn1c(Cc2ccccc2)nnc1SCC(=O)N1CCOCC1	-23.4	-2.1	2.8	0.8	-3.1
O=C(CN1C(=O)COc2ccc(S(=O)(=O)N3CCCCCC3)cc21)N1CCN(c2ccc(Cl)cc2)CC1	x	x	8.8	-0.7	x
Cc1c(C(=O)N2CCCCCC2)c(S(=O)(=O)Nc2ccc(OC(F)(F)F)cc2)c(C)n1C	x	x	1.5	0.9	x
O=C(Cc1ccccc1)Nc1ccc2c(c1)C(=O)N(CC1CCCO1)C2=O (configuration not stated)	2.5	-1.8	9.3	0.9	1.3
CC(=O)c1c(-c2ccccc2)c2cc(Cl)ccc2[nH]c1=O	74.9*	-0.6	1.9	-0.8	-46.2
CC(Oc1ccccc1)C(=O)Nc1ccccc1C(=O)OCc1cc(=O)n2nc(C(C)C)sc2n1 (configuration not stated)	x	x	14.1	1.5	x
CN(C)c1ccc(-c2nnc(SCC3CCCO3)n2C)cc1 (configuration not stated)	31.6*	0.5	3.3	0.5	-6.0
Cc1cccc(N2CCN(C(=O)CN3C(=O)CSc4c3c(C)nn4-c3ccccc3)CC2)c1C	x	x	-4.9	x	x
OC(CNCC1CCCCC1)COc1ccccc1 (configuration not stated)	46.5*	-1.0	-20.1	0.4	-22.1
COc1cc(C(CCN2CCCC2)c2c(OC)cc(OC)c3ccc(=O)oc23)cc(OC)c1OC (configuration not stated)	33.0*	0.7	-0.6	0.4	-15.8
Cc1ccc(NC(=O)CN2C(=O)COc3ccc(S(=O)(=O)N4CCCCCC4)cc32)c(C)c1	x	x	-5.2	0.4	x
COc1ccc(Nc2oc(-c3cccs3)nc2C#N)cc1	-8.0	8.1	10.8	0.4	62.0*
Oc1ccc[n+](CCCCC[n+]2cccc(O)c2)c1	-10.6	-5.2	-3.7	0.1	-12.4
CCS(=O)(=O)N1CCc2cc(C(=O)Nc3ccc(OC)c(Cl)c3)ccc21	x	x	1.8	0.4	x
O=C(O)c1csc(-n2nc(-c3ccccc3)cc2C(F)(F)F)n1	47.9*	3.8	15.4	-0.3	-10.0
O=C(CCN1CCN(C(=O)c2ccco2)CC1)Nc1ccc(F)cc1	11.3	0.2	-26.7	33.5*	-13.4
